# In PubChem BioAssay:
# Unmarked numbers belong to inactive results. How the calls were made is not given here.
# Test system: Aerobactin synthetase IucA (Klebsiella pneumoniae hvKP1)
# Experiment: Biochemical IucA enzyme inhibition primary screen of the Spectrum library (AID 1346200);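 further: 100% = wells without compound and 0% = wells lacking enzyme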
# Details: malachite green pyrophosphate, A620, at 8 µM, hits give low values
row,Structure (SMILES),activity remaining [%]
1,CC(=O)OCC(=O)[C@H]1CCC2C3CC=C4C[C@@H](O)CC[C@]4(C)C3CC[C@@]21C (some centres undefined),92.3
2,Nc1nc(=S)c2[nH]cnc2[nH]1,121
3,CC(=O)OCC(=O)[C@@]1(O)CCC2C3CCC4=CC(=O)CC[C@]4(C)C3C(=O)C[C@@]21C (some centres undefined),120
4,CCC(C)C(NC)C(=O)O (centres undefined),116
5,NS(=O)(=O)c1cc2c(cc1Cl)NC(CSCc1ccccc1)=NS2(=O)=O,113
6,CC(=O)O[C@H]1CC[C@@]2(C)C(C[C@@H](OC(C)=O)[C@@]3(C)C4=CC(=O)O[C@@H](c5ccoc5)[C@]4(C)CCC23)C1(C)C (some centres undefined),89.5
7,NC[C@H]1O[C@H](OC2[C@@H](N)C[C@@H](N)[C@H](O[C@H]3O[C@H](CO)[C@@H](O)[C@H](N)[C@H]3O)[C@H]2O)[C@H](O)[C@@H](O)[C@@H]1O (some centres undefined),97
8,O=C(OCc1ccccc1)c1ccccc1,108
9,Cc1cc(CC(=O)O)n(C)c1C(=O)c1ccc(Cl)cc1,77.2
10,CC(C)(C)NCC(O)COc1cccc2c1C[C@H](O)[C@H](O)C2 (some centres undefined),103
11,O=c1cc(-c2ccc(O)cc2)oc2cc(O[C@@H]3O[C@H](CO)[C@@H](O)[C@H](O)[C@H]3O[C@@H]3OC[C@](O)(CO)[C@H]3O)cc(O)c12,103
12,C[C@]12CCC(=O)C=C1CCC1C2[C@@H](O)C[C@@]2(C)C1CC[C@]2(O)C(=O)CO (some centres undefined),113
13,Cn1nnnc1SCC1=C(C(=O)O)N2C(=O)C(NC(=O)C(OC=O)c3ccccc3)C2SC1 (centres undefined),118
14,C=C1C[C@]23C[C@@]1(O)CC[C@H]2[C@@]12C=C[C@H](O)C(C)(C(=O)O1)[C@H]2[C@@H]3C(=O)O,121
15,COc1ccc(CCN(C)CCCC(C#N)(c2ccc(OC)c(OC)c2)C(C)C)cc1OC (centres undefined),97.5
16,COc1cc(/C=C/C(=O)N2CCC=CC2=O)cc(OC)c1OC,95.4
17,CC(=O)[C@H]1CCC2C3C[C@H](C)C4=CC(=O)CC[C@]4(C)C3[C@@H](O)C[C@@]21C (some centres undefined),101
18,Cc1onc(-c2ccccc2)c1-c1ccc(S(N)(=O)=O)cc1,103
19,CC(=O)O[C@H]1C[C@@H](OC(C)=O)C(C)(C)C2C[C@@H](OC(C)=O)[C@@]3(C)C4=CC(=O)O[C@@H](c5ccoc5)[C@]4(C)CCC3[C@]21C (some centres undefined),102
20,CC(=O)O[C@H]1CC2CCC3C(CC[C@@]4(C)C3C[C@H]([N+]3(C)CCCCC3)[C@@H]4OC(C)=O)[C@@]2(C)C[C@@H]1[N+]1(C)CCCCC1 (some centres undefined),124

row,Structure (SMILES),activity remaining [%]
1,C=C(NC(=O)C(=C)NC(=O)c1csc(C2=NC3c4csc(n4)C4NC(=O)c5csc(n5)C(C(C)(O)C(C)O)NC(=O)C5CSC(=N5)C(=CC)NC(=O)C(C(C)O)NC(=O)c5csc(n5)C3(CC2)NC(=O)C(C)NC(=O)C(=C)NC(=O)C(C)NC(=O)C(C(C)CC)NC2C=Cc3c(C(C)O)cc(nc3C2O)C(=O)OC4C)n1)C(N)=O (centres undefined),121
2,C1CNCCN1,120
3,C[C@]12CCC3C(CC[C@H]4C[C@H](OS(=O)(=O)O)CC[C@]34C)C1CCC2=O (some centres undefined),102
4,O=c1ccc2ccc(O)cc2o1,94.5
5,CCOC(=O)c1c(C)cc(OC)cc1O,110
6,CC(C)=CCCC1(C)C=Cc2c(O)c3c(c(CC=C(C)C)c2O1)OC12C(=CCCC1C(C)(C)O[C@@]2(C/C=C(\C)C(=O)O)C(=O)O)C3=O (some centres undefined),116
7,O=c1c2ccccc2oc2ccc(O)cc12,122
8,CCCCCCNC(=O)n1cc(F)c(=O)[nH]c1=O,112
9,CCOC(N)=O,107
10,CO[C@@]1(NC(=O)Cc2cccs2)C(=O)N2C(C(=O)O)=C(COC(N)=O)CS[C@@H]21,108
11,CC(=O)OCC(COC(C)=O)OC(C)=O,126
12,CCCc1cc(=O)[nH]c(=S)[nH]1,120
13,C[C@@H]1CC[C@H]2[C@@H](C)C(O)O[C@@H]3OC4(C)CC[C@@H]1[C@]32OO4 (some centres undefined),106
14,Nc1ccc(C(=O)Oc2ccccc2)c(O)c1,114
15,Cc1cc(NC(=O)C2=C(O)c3ccccc3S(=O)(=O)N2C)no1,94.1
16,O=C1C(CCS(=O)c2ccccc2)C(=O)N(c2ccccc2)N1c1ccccc1 (centres undefined),116
17,COc1ccc(C(=O)c2ccccc2)c(O)c1,116
18,CCN(CC)CCOc1ccc2c(c1)C(=O)c1cc(OCCN(CC)CC)ccc1-2,118
19,O=C(O)c1ccccc1O,121
